Screening data from PubChem BioAssay.
The list is not random: actives were taken first. Their share in the collection is about 3.5%.
FBW7 activator: FBW7 E3 ligase activators, primary screen, biochemical, AlphaScreen, human. AID 1259310, 2017. hit rate 0.13% among 650,000. normalized activity (activation), % at 26.1 µM. AlphaScreen FBW7–phospho-cyclin E peptide binding, activator screen. F-box/WD repeat-containing protein 7 (Homo sapiens), Q969H0; in the data active means normalized activity above about 1.9%;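 further: purified mutant Fbw7 with reduced substrate affinity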
Target sequence (Q969H0 whole entry, looked up): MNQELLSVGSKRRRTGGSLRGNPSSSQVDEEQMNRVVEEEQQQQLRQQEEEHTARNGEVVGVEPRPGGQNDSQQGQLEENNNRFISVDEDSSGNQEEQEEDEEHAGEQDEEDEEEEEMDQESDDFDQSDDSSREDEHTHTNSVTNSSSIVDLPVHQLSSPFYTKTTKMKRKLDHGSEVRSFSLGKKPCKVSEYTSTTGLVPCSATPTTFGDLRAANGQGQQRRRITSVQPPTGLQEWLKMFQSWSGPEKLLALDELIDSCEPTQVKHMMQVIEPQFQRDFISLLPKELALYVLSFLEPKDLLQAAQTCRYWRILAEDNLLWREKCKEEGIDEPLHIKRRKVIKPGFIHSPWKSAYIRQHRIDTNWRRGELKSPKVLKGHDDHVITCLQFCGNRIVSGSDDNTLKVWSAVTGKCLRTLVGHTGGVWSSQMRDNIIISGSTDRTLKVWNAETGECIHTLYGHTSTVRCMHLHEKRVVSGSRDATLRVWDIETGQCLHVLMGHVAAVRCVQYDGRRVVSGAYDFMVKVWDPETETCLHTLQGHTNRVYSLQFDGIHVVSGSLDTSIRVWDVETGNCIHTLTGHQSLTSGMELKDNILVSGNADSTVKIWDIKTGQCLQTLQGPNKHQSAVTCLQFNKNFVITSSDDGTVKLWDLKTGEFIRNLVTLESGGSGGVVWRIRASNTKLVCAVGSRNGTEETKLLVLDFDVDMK
MITF inh: MITF inhibitors, primary screen, biochemical, AlphaScreen, human | hit rate 0.91% among 650,000 | Microphthalmia-associated transcription factor (Homo sapiens), O75030 | inhibition, % at 2.6 µM | AlphaScreen MITF homodimerization, bead proximity signal; in the data active means inhibition above about 50%
TEAD-YAP inh: TEAD-YAP interaction inhibition, primary screen, TEAD-YAP interaction inhibitor project, luminescence, HEK-TIYL cells. AID 1259422, 2018. TEAD-Gal4/YAP UAS-luciferase luminescence. inhibition, % at 9.12 µM. hit rate 1.4% among 640,000; in the data active means inhibition above about 32%
GPR151 activ: activators of human GPR151, primary screen, cell-based, PathHunter beta-arrestin, luminescence; hit rate 1% among 650,000; AID 1508602, 2020; PathHunter beta-arrestin GPR151 cells; activation, % at 11.2 µM; G-protein coupled receptor 151 (Homo sapiens), Q8TDV0; in the data active means activation above about 4.9%
GPR151 conf act: GPR151 activators, triplicate retest, confirmation, cell-based, PathHunter beta-arrestin, luminescence; shares compounds with GPR151 activ; GPR151 PathHunter beta-arrestin cells, 90 min; % of EA-reagent control over plate median; activation, % at 11.2 µM; 6,700 tested, under 10 active; AID 1508609, 2020;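 active means mean percent activation across replicates above the confirmation screen cutoff of 4.91%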
GPR119 counter: GPR119 activators in beta-arrestin cells, counter-screen for GPR151 activator project, cell-based, PathHunter beta-arrestin, luminescence, triplicate; 90 min; 0 = compound-well median, 100 = enzyme-acceptor control; activation, % at 11.2 µM; AID 1508611, 2020; shares compounds with GPR151 activ; hit rate 0.3% among 6,700;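 active means mean percent activation in the counterscreen above 29.09%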;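 further: counterscreen on off-target GPR119 to flag nonselective hits from the GPR151 activator screen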
A number is an active result; ! = a repeat was not active.

How did Cn1ccnc1Sc1ccc(/C=N/NC(=O)CC#N)cc1[N+](=O)[O-] do in these assays?
FBW7 activator: inactive; MITF inh: inactive; TEAD-YAP inh: inactive; GPR151 activ: inactive

What do the screens show for `O=C(NC1CC2CCCC(C1)N2CC(=O)N1CCCc2ccccc21)C1CCCCC1` (configuration not stated)?
FBW7 activator: inactive; MITF inh: inactive; TEAD-YAP inh: inactive; GPR151 activ: 8.7; GPR151 conf act: inactive; GPR119 counter: inactive

Results for CC(C)(C)c1csc(NC(=O)c2cc([N+](=O)[O-])cc([N+](=O)[O-])c2)n1 ?
FBW7 activator: inactive; MITF inh: inactive; TEAD-YAP inh: inactive; GPR151 activ: inactive

How did CCOc1ccc(/C=C2\C(=O)NC(=S)N(CC)C2=O)c2ccccc12 do in these assays?
FBW7 activator: inactive; MITF inh: inactive; TEAD-YAP inh: inactive; GPR151 activ: inactive

How did CC(C)(C)n1nnnc1C(c1cccnc1)N1CCN(c2ccccc2F)CC1 (configuration not stated) do in these assays?
FBW7 activator: inactive; MITF inh: inactive; TEAD-YAP inh: inactive; GPR151 activ: 8.4; GPR151 conf act: inactive; GPR119 counter: inactive

How did CCOC(=O)c1ccc(NC(=O)CCC(=O)OCC(=O)c2ccc([N+](=O)[O-])cc2)cc1 do in these assays?
FBW7 activator: inactive; MITF inh: inactive; TEAD-YAP inh: inactive; GPR151 activ: 7.4; GPR151 conf act: inactive; GPR119 counter: inactive

How did CCc1ccc(-n2c(CSc3nnc(-c4ccc(OC)cc4)n3-c3ccccc3)nc3ccccc3c2=O)cc1 do in these assays?
FBW7 activator: inactive; MITF inh: inactive; TEAD-YAP inh: inactive; GPR151 activ: inactive

How did Cc1cccc(NC(=O)C(=S)NC2CCCC2)c1C do in these assays?
FBW7 activator: inactive; MITF inh: inactive; TEAD-YAP inh: inactive; GPR151 activ: 8.2; GPR151 conf act: inactive; GPR119 counter: inactive

What do the screens show for `CC(c1ccon1)N(C)C(=O)CC1(c2ccccc2Cl)CC(=O)N(C2CCCC2)C1=O` (configuration not stated)?
FBW7 activator: inactive; MITF inh: inactive; TEAD-YAP inh: inactive; GPR151 activ: inactive

Results for CCOc1c(CC)cnc2c1c(=O)n(CC(=O)Nc1ccc(OC)cc1OC)c(=O)n2C ?
FBW7 activator: inactive; MITF inh: inactive; TEAD-YAP inh: inactive; GPR151 activ: inactive

How did CN(CC1CCCCO1)C(=O)CCC1(Cc2ccco2)CCC(=O)N1 (configuration not stated) do in these assays?
FBW7 activator: inactive; MITF inh: inactive; TEAD-YAP inh: inactive; GPR151 activ: inactive

How did CC(C)c1ccc(N(C)C(=O)c2cnc(N3CCN(c4ncccn4)CC3)c3ccccc23)cc1 do in these assays?
FBW7 activator: inactive; MITF inh: inactive; TEAD-YAP inh: inactive; GPR151 activ: inactive

What do the screens show for `Cc1ccc(C2CC(c3cccs3)=NN2C(=O)CSc2nnc(CNC(=O)COc3ccccc3)n2-c2cccc(C)c2C)cc1` (configuration not stated)?
FBW7 activator: inactive; MITF inh: inactive; TEAD-YAP inh: inactive; GPR151 activ: inactive

Results for Cc1ccc(S(=O)(=O)NCC(=O)NN=C2CCC(C)CC2)cc1 (configuration not stated) ?
FBW7 activator: inactive; MITF inh: inactive; TEAD-YAP inh: inactive; GPR151 activ: 6.5; GPR151 conf act: inactive; GPR119 counter: inactive

Results for CCN(CC)S(=O)(=O)c1ccc(N=Cc2c(O)[nH]c(=S)[nH]c2=O)cc1 ?
FBW7 activator: inactive; MITF inh: inactive; TEAD-YAP inh: inactive; GPR151 activ: inactive

How did CC(C)Sc1nc2c(c(=O)[nH]1)C(c1cccs1)C1=C(CCCC1=O)N2 (configuration not stated) do in these assays?
FBW7 activator: inactive; MITF inh: inactive; TEAD-YAP inh: inactive; GPR151 activ: 5.2; GPR151 conf act: inactive; GPR119 counter: inactive

Results for O=C(NCCO)/C(=C/c1ccccc1F)NC(=O)c1ccccc1 ?
FBW7 activator: inactive; MITF inh: inactive; TEAD-YAP inh: inactive; GPR151 activ: inactive

How did COc1ccc(CCNC(=O)c2cccc(Nc3cc(OC)c(OC)c(OC)c3)c2)cc1 do in these assays?
FBW7 activator: inactive; MITF inh: inactive; TEAD-YAP inh: inactive; GPR151 activ: inactive

What do the screens show for `C/C(=N\Nc1nnc(Cc2ccccc2)c(=O)[nH]1)c1ccc([N+](=O)[O-])cc1`?
FBW7 activator: inactive; MITF inh: inactive; TEAD-YAP inh: inactive; GPR151 activ: inactive

How did Cc1cc(-c2n[nH]c(=S)n2-c2ccccc2)nn1C do in these assays?
FBW7 activator: inactive; MITF inh: inactive; TEAD-YAP inh: inactive; GPR151 activ: 18.2; GPR151 conf act: inactive; GPR119 counter: inactive

Results for COc1ccc(C(=O)NC(=S)N2CCOCC2)cc1 ?
FBW7 activator: inactive; MITF inh: inactive; TEAD-YAP inh: inactive; GPR151 activ: 6.1; GPR151 conf act: inactive; GPR119 counter: inactive

Results for CCS(=O)(=O)c1ncc(Cl)c(C(=O)Nc2ccccc2F)n1 ?
FBW7 activator: inactive; MITF inh: inactive; TEAD-YAP inh: inactive; GPR151 activ: inactive

Results for COC1C(OC(N)=O)C(O)C(Oc2ccc3c(O)c(NC(=O)c4ccc(O)c(CC=C(C)C)c4)c(=O)oc3c2C)OC1(C)C (configuration not stated) ?
FBW7 activator: inactive; MITF inh: inactive; TEAD-YAP inh: inactive; GPR151 activ: 6.6!; GPR151 conf act: inactive; GPR119 counter: inactive

How did NC(=O)c1cccn1Cc1ccccc1Cl do in these assays?
FBW7 activator: inactive; MITF inh: inactive; TEAD-YAP inh: inactive; GPR151 activ: 5.2; GPR151 conf act: inactive; GPR119 counter: inactive

How did COc1ccc(-c2nc3c(NCCN(C(C)C)C(C)C)ncnc3n2C(C)C)cn1 do in these assays?
FBW7 activator: inactive; MITF inh: inactive; TEAD-YAP inh: inactive; GPR151 activ: inactive

What do the screens show for `NNc1nc(N2CCOCC2)nc(N(c2ccccc2)c2ccccc2)n1`?
FBW7 activator: inactive; MITF inh: inactive; TEAD-YAP inh: inactive; GPR151 activ: 9.0; GPR151 conf act: inactive; GPR119 counter: inactive

What do the screens show for `Cc1ccc(NC(=O)c2cccs2)cc1NC(=O)c1cnccn1`?
FBW7 activator: inactive; MITF inh: inactive; TEAD-YAP inh: inactive; GPR151 activ: 5.9; GPR151 conf act: inactive; GPR119 counter: inactive

Results for CCN1C(=O)Cc2cc(NC(=O)c3ccc(C(C)(C)C)cc3)ccc21 ?
FBW7 activator: inactive; MITF inh: inactive; TEAD-YAP inh: inactive; GPR151 activ: 5.2; GPR151 conf act: inactive; GPR119 counter: inactive

Results for S=C1NC2(CCCCC2)NN1c1ccccc1 ?
FBW7 activator: inactive; MITF inh: inactive; TEAD-YAP inh: inactive; GPR151 activ: 6.6; GPR151 conf act: inactive; GPR119 counter: inactive

What do the screens show for `Cc1cc(OCCN2CC(C)CC(C)C2)ccc1[N+](=O)[O-]` (configuration not stated)?
FBW7 activator: inactive; MITF inh: inactive; TEAD-YAP inh: inactive; GPR151 activ: inactive
